Measured values: PubChem BioAssay (NCI)
This is part of a sample that, as a whole, favours compounds with a hit. Of some 83,000 tested, about 20% had one in any assay.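 Each cell line was grown in a 96-well plate and treated with one concentration of compound for 48 hours. Values below 10 were considered active.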 Unmarked numbers belong to inactive results. Calls of active or inactive are those of the source.

How the values were obtained:
Assay in all cases: NCI-60 one-dose screen, 48 h (100 = growth as untreated, 0 = no growth, -100 = all killed)
Settings in all cases: 10 µM unless noted
DU-145 prostate = system: DU-145 prostate
K-562 leukemia = system: K-562 leukemia
MALME-3M melanoma = system: MALME-3M melanoma
MDA-MB-231 breast = system: MDA-MB-231 breast
RXF 393 renal = system: RXF 393 renal
SF-268 CNS = system: SF-268 CNS
SF-295 CNS = system: SF-295 CNS
SF-539 CNS = system: SF-539 CNS
UACC-257 melanoma = system: UACC-257 melanoma
M14 melanoma = system: M14 melanoma

| Compound | growth (DU-145 prostate) | growth (K-562 leukemia) | growth (MALME-3M melanoma) | growth (MDA-MB-231 breast) | growth (RXF 393 renal) | growth (SF-268 CNS) | growth (SF-295 CNS) | growth (SF-539 CNS) | growth (UACC-257 melanoma) | growth (M14 melanoma) |
| --- | --- | --- | --- | --- | --- | --- | --- | --- | --- | --- |
| CN1CCC(COc2cnc(-c3cccc(Cn4nc(-c5cccc(C#N)c5)ccc4=O)c3)nc2)CC1 | 77.8% | 3.04% (active) | 48.4% | 57.3% | 87.7% | 67.2% | 54.5% | 33.5% | -27.5% (active) | 39% |
| COc1cc2c(Oc3ccc4[nH]c(C)cc4c3F)ncnc2cc1OCCCN1CCCC1 | 96.8% | 71.2% | 101% | 104% | 74.7% | 72.2% | 97.7% | 45.2% | 98.8% | 92.8% |
| C=CCN1C(=O)c2cccc3c(-c4ccc5c(c4)ncn5C4CCCCC4)ccc(c23)C1=O | 72.5% | 26.2% | 56% | 57.1% | 110% | 72.4% | 44.5% | 71.4% | 44.6% | 50% |
| COc1cc(N2CCC(N(C)C)CC2)ccc1Nc1ncc(Cl)c(Nc2ccccc2P(C)(C)=O)n1 | 0.609% (active) | 12.5% | 32% | 5.47% (active) | -60.1% (active) | -26.8% (active) | 27.7% | -49.3% (active) | 17.2% | 10.3% |
| CC[C@H](CO)Nc1nc(NCc2ccccc2)c2ncn(C(C)C)c2n1 | 53.9% | 58.5% | 87.4% | 75.6% | -22.3% (active) | 70.9% | 59.8% | 57.2% | 91.6% | 71.8% |
| COc1cc2ncnc(Nc3ccc(F)c(Cl)c3)c2cc1NC(=O)/C=C/CN1CCCCC1 | -42.7% (active) | -28.5% (active) | -80.7% (active) | -68.7% (active) | -92.1% (active) | -74.5% (active) | -55% (active) | -89.9% (active) | -77% (active) | -72% (active) |
| NC[C@@](O)(c1ccc(Cl)cc1)c1ccc(-c2cn[nH]c2)cc1 | 30.3% | 17.2% | -24.7% (active) | 31.7% | -6.86% (active) | 35.5% | 28.6% | 3.43% (active) | -23.9% (active) | 7.61% (active) |
| Cc1cc(N(CCNc2ccnc3cc(Cl)ccc23)Cc2cccs2)nc(Cl)n1 | 23.9% | -50.9% (active) | -29.4% (active) | -35.7% (active) | -63.3% (active) | 19.3% | -44.6% (active) | -92.2% (active) |  | -67.3% (active) |
| O=C(/C=C/c1ccc2c(c1)OCO2)c1c(O)c2ccccc2oc1=O | 109% | 69.4% | 101% | 103% | 135% | 93.6% | 100% | 105% | 78.1% | 94.9% |
| O=S1(=O)OC(c2ccc(O)c(Cl)c2)(c2ccc(O)c(Cl)c2)c2ccccc21 | 103% | 113% | 114% | 109% | 105% | 96.9% | 103% | 93.3% | 98.9% | 105% |
| Cc1nc(N)sc1-c1ccnc(Nc2ccc(N3CCOCC3)cc2)n1 | 33.2% | 59.1% | 47.8% | 29.5% | 18.3% | 28.5% | 25.3% | 25.6% | 71.9% | 36.8% |
| CC(C)=CCc1cc2c(cc1O)C1=C(C(=O)C3=C(NCCS3(=O)=O)C1=O)C(C=C(C)C)O2 (configuration not stated) | 41.2% | 8.83% (active) | -42.9% (active) | 12.1% | 57.2% | 0.726% (active) | 91.7% | 20% |  | 3.7% (active) |
| CCCNC(=O)c1cn2ncnc(Nc3cc(C(=O)NC4CC4)ccc3C)c2c1C | 103% | 85% | 3.42% (active) | 79.2% | 40% | 88% | 79.5% | 77.3% | 65.6% | 92.4% |
| O=C1C=CC2(NN=C(c3ccccc3)N2c2ccccc2)c2cccc(O)c21 (configuration not stated) | 35.7% | 28.6% | 11.6% | 75.6% | 120% | 49.4% | 17.1% | 25.4% | 3.12% (active) | 8.81% (active) |
| Cc1cc(C(=O)NOCCO)c(Nc2ccc(I)cc2F)n(C)c1=O | 69.8% | 34.2% | -4.71% (active) | 40.7% | 27.3% | 78.9% | 84% | 60.8% | -19.6% (active) | 7.71% (active) |
| Cn1ncc(Cl)c1-c1cc(C(=O)N[C@H](CN)Cc2ccc(F)c(F)c2)oc1Cl | 19.1% | -32.7% (active) | -78.6% (active) | -43.8% (active) | -52.6% (active) | 23.1% | -65.8% (active) | -75.1% (active) | -89.4% (active) | -78.5% (active) |
| C#Cc1cccc(Nc2ncnc3cc4c(cc23)OCCOCCOCCO4)c1 | 47.8% | 36.2% | 84.8% | 67.4% | 40.7% | 51.6% | 39.6% | 80.5% | 38.9% | 49.2% |
| Clc1ccc2c(NCCNc3nc(N4CCCC4)nc4ccccc34)ccnc2c1 | 5.1% (active) | -24.9% (active) | -69.6% (active) | -60.7% (active) | -56.9% (active) | 16.2% | -73.1% (active) | -92.6% (active) |  | -71.5% (active) |
| Clc1ccc2c(NCCCNCc3ccc4c(c3)OCO4)ccnc2c1 | 58.1% | -10.9% (active) | -69.6% (active) | 12.9% | 19% | 62% | 59.8% | -86.7% (active) |  | -72.5% (active) |
| N#CC(C#N)=NO | 111% | 108% | 99% | 108% | 105% | 100% | 101% | 99.8% |  | 110% |
| Cc1cc(N2CCCC2)nc(N(CCCNc2ccnc3cc(Cl)ccc23)Cc2ccc3c(c2)OCO3)n1 | 27.9% | -15.4% (active) | -76.9% (active) | 4.2% (active) | -66.1% (active) | 31.2% | -62% (active) | -90.5% (active) |  | -83.4% (active) |
| COc1cc(C2CC(c3ccc(Cl)cc3)=NN2c2ccc(Cl)cc2)cc(OC)c1OC (configuration not stated) | 106% | 93.8% | 92% | 79.8% | 89.6% | 90.6% | 95.3% | 93.9% |  | 90.3% |
| Cc1cc(N(CCNc2ccnc3cc(Cl)ccc23)Cc2ccc3c(c2)OCO3)nc(N2CCN(C)CC2)n1 | 38.2% | -59.1% (active) | -71.6% (active) | 4.9% (active) | -45.7% (active) | 29.3% | -66.4% (active) | -80.9% (active) |  | -79.6% (active) |
| CC12O[C@H](C[C@@H](OC(=O)CCC(=O)O)[C@H]1O)n1c3ccccc3c3c4c(c5c6ccccc6n2c5c31)C(=O)NC4=O | 41.8% | 44.5% | -21.6% (active) | 64.3% | -3.02% (active) | 46.4% | 13.1% | -8.98% (active) |  | -6.7% (active) |
| Cc1cc2c(-c3nc4ccccn4c3Nc3cccc4ccccc34)c(O)c(O)cc2c(O)c1-c1c(C)cc2c(-c3nc4ccccn4c3Nc3cccc4ccccc34)c(O)c(O)cc2c1O | 31.4% | 15.2% | 10.8% | 23.3% | 39.6% | 30.9% | 13.1% | 20.4% |  | 27.2% |
| Nc1ncnc2c1ccn2-c1cccc(NC(=O)c2ccc(N3CCOCC3)c(C(F)(F)F)c2)c1 | 57.8% | 21% | 65.3% | 46.6% | 19.4% | 55% | 28.6% | 46.9% |  | 44.5% |
| C=CCCCC(=O)CCC(=O)OCC1O[C@@H](O[C@@H]2C(O)[C@@H](OC(C)=O)C(C)O[C@H]2O[C@H](CC=C)CCCCC)C(O)[C@@H](OC(=O)/C(C)=C/C)[C@@H]1OC(=O)/C=C/c1ccccc1 (some centres not stated) | 33.3% | 34.3% | 17.7% | 4.48% (active) |  | 29.2% | -11.9% (active) | 14.3% |  | -10.3% (active) |
